The full data set covers some 7,900 targets. This sample favours those with a hit. About 0.6% of all pairs of compound and target were hits.
How the values were obtained:
Assay in all cases: log2 fold change, soluble protein after heating vs DMSO (PISA); higher = thermal stabilisation; K562 cells, 10 uM, 30 min; active = over 0.2 and 3.5 SD of the protein, either way, in both replicates (recomputed)
[1] = compound: CC[C@@H]1C(=O)N(C)c2cnc(Nc3ccc(C(=O)NC4CCN(C)CC4)cc3OC)nc2N1C1CCCC1
How it was run: (§1)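 Aliquots of K562 cells (2×10^6 cells/mL) treated with 10 μM compound for 30 min were heated for 3 min over 48°C-58°C. After pooling and extraction in PBS with 0.5% NP-40 at 4°C, soluble protein from a 21,000xg, 90 min spin was quantified by TMTpro 16plex LC-MS/MS with channel sums equalised. Thermal stability is expressed against control samples, from duplicates, as a log2 fold change.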

volasertib = compound: CC[C@@H]1C(=O)N(C)c2cnc(Nc3ccc(C(=O)N[C@H]4CC[C@H](N5CCN(CC6CC6)CC5)CC4)cc3OC)nc2N1C(C)C [volasertib]
How it was run: as §1

[2] = compound: CC[C@H](C)N1C=C(C2=C(C=C(C=C21)C3=CN=C(C=C3)N4CCNCC4)C(=O)NCC5=C(C=C(NC5=O)C)C)C
How it was run: as §1

epoxomicin = compound: CC[C@H](C)[C@@H](C(=O)N[C@@H]([C@@H](C)O)C(=O)N[C@@H](CC(C)C)C(=O)[C@]1(CO1)C)NC(=O)[C@H]([C@@H](C)CC)N(C)C(=O)C [epoxomicin]
How it was run: as §1

[3] = compound: CCn1c(C(=O)N(C2CC2)C2CC2)cc2c3c(ncn3C)c(Nc3cc(C)n(C)n3)nc21
How it was run: as §1

[4] = compound: CCn1cc(-c2ccnc3[nH]c(-c4cccc(CN(C)C)c4)cc23)c(-c2ccc(NC(=O)N(C)C)cc2)n1
How it was run: as §1

[5] = compound: CN(C)CC(=O)Nc1ccc2[nH]c(=O)c3ccccc3c2c1
How it was run: as §1

rosiglitazone = compound: CN(CCOC1=CC=C(C=C1)C[C@H]2C(=O)NC(=O)S2)C3=CC=CC=N3 (racemic) [rosiglitazone]
How it was run: as §1

[6] = compound: CN1C2=C(C3=C1C(=O)N(N=C3)CC4=CC(=CC=C4)N)SC(=C2)S(=O)C
How it was run: as §1

[7] = compound: CN1CCC(CNc2ccc3ncc(-c4cccc(OC(F)(F)F)c4)n3n2)CC1
How it was run: as §1

Measured: log2 fold change

SEC23A (UniProt Q15436)
inactive: [1] 0.149 | volasertib -0.156 | [2] 0.1 | epoxomicin -0.016 | [3] 0.017 | [4] -0.123 | [5] 0.052 | rosiglitazone -0.011 | [6] -0.027 | [7] 0.042

RELA (UniProt Q04206)
UniProt Q04206, sequence (Q04206 whole entry, looked up): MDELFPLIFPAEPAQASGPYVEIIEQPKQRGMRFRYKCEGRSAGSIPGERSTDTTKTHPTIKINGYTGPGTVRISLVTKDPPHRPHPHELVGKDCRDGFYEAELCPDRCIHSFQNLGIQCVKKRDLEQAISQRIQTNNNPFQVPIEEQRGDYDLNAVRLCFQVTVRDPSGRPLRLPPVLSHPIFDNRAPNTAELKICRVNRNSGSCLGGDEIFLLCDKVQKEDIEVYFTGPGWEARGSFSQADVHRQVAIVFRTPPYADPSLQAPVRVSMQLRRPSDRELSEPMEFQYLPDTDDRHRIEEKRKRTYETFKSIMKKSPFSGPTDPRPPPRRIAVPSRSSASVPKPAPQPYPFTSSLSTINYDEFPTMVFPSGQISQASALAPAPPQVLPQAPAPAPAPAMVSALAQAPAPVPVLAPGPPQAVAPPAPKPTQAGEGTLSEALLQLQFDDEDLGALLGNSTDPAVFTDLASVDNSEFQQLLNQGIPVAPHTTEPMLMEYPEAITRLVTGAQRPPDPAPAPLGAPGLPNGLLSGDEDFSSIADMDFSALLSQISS
active: volasertib -0.263
inactive: [1] -0.063 | [2] 0.013 | epoxomicin 0.025 | [3] 0.027 | [4] -0.043 | [5] -0.019 | rosiglitazone 0.039 | [6] -0.009 | [7] -0.011

RPS16 (UniProt P62249)
inactive: [1] 0.125 | volasertib 0.388 | [2] 0.044 | epoxomicin -0.118 | [3] 0.026 | [4] 0.124 | [5] -0.085 | rosiglitazone -0.072 | [6] 0.112 | [7] 0.1

RAP2C (UniProt Q9Y3L5)
UniProt Q9Y3L5, sequence (Q9Y3L5 whole entry, looked up): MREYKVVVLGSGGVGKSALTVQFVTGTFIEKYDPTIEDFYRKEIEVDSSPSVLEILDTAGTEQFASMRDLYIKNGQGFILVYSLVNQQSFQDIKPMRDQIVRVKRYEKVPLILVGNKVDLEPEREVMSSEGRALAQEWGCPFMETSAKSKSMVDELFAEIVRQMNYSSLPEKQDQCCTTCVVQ
inactive: [1] 0.02 | volasertib 0.05 | [2] 0.042 | epoxomicin 0.172 | [3] 0.054 | [4] 0.097 | [5] 0.052 | rosiglitazone -0.045 | [6] -0.105 | [7] 0.173

RNPS1 (UniProt Q15287)
UniProt Q15287, sequence (Q15287 whole entry, looked up): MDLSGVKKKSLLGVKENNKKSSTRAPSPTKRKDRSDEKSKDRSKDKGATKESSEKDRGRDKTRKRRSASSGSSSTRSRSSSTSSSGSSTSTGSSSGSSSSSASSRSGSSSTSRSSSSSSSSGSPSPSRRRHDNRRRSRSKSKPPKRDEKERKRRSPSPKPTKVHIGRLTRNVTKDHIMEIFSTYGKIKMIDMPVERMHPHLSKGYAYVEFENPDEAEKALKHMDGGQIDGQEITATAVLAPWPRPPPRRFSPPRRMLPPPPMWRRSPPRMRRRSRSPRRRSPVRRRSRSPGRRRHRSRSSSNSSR
inactive: [1] 0.062 | volasertib -0.155 | [2] 0.049 | epoxomicin -0.126 | [3] -0.043 | [4] -0.008 | [5] 0.031 | rosiglitazone -0.08 | [6] 0.016 | [7] 0.006

RPS27A (UniProt P62979)
inactive: [1] -0.061 | volasertib 0.36 | [2] 0.05 | epoxomicin -0.078 | [3] 0.021 | [4] 0.033 | [5] -0.153 | rosiglitazone -0.145 | [6] 0.155 | [7] 0.194

SDHC (UniProt Q99643)
inactive: [1] 0.042 | volasertib 0.036 | [2] -0.1 | epoxomicin 0.205 | [3] 0.018 | [4] 0 | [5] 0.264 | rosiglitazone 0.064 | [6] -0.068 | [7] 0.023

RRAS2 isoform 4 (UniProt P62070)
active: [7] 0.207
inactive: [1] 0.061 | volasertib 0.124 | [2] -0.048 | epoxomicin 0.063 | [3] 0.004 | [4] 0.014 | [5] -0.013 | rosiglitazone 0.019 | [6] -0.064

RTF2 (UniProt Q9BY42)
active: volasertib -0.45
inactive: [1] -0.18 | [2] 0.003 | epoxomicin 0.118 | [3] -0.049 | [4] 0.012 | [5] 0.005 | rosiglitazone -0.055 | [6] -0.017 | [7] 0.161

RNASEH2A (UniProt O75792)
active: [7] -0.394
inactive: [1] -0.062 | volasertib -0.075 | [2] 0.068 | epoxomicin 0.061 | [3] -0.002 | [4] -0.061 | [5] -0.118 | rosiglitazone 0.013 | [6] -0.019

RPA3 (UniProt P35244)
inactive: [1] -0.006 | volasertib -0.056 | [2] -0.002 | epoxomicin 0.06 | [3] 0.021 | [4] -0.044 | [5] 0.163 | rosiglitazone 0.003 | [6] -0.054 | [7] 0.039

SHROOM2 (UniProt Q13796)
inactive: [1] 0.027 | volasertib 0.068 | [2] -0.243 | epoxomicin -0.136 | [3] -0.203 | [4] -0.072 | [5] -0.021 | rosiglitazone 0.058 | [6] -0.103 | [7] -0.094

RBM26 isoform 2 (UniProt Q5T8P6)
inactive: [1] -0.207 | volasertib -0.299 | [2] 0.151 | epoxomicin 0.098 | [3] -0.061 | [4] -0.069 | [5] 0.072 | rosiglitazone 0.094 | [6] -0.011 | [7] -0.177

RCC1 isoform 2 (UniProt P18754)
inactive: [1] -0.037 | volasertib -0.063 | [2] 0.044 | epoxomicin 0.118 | [3] -0.185 | [4] -0.02 | [5] 0.168 | rosiglitazone 0.053 | [6] -0.09 | [7] 0.11

SCCPDH (UniProt Q8NBX0)
inactive: [1] 0.083 | volasertib 0.158 | [2] -0.06 | epoxomicin -0.024 | [3] 0.008 | [4] -0.07 | [5] 0.039 | rosiglitazone 0.022 | [6] -0.194 | [7] 0.216

RNF2 (UniProt Q99496)
active: [2] -0.307
inactive: [1] -0.045 | volasertib -0.169 | epoxomicin 0.168 | [3] 0.1 | [4] 0.012 | [5] 0.007 | rosiglitazone 0.036 | [6] 0.063 | [7] -0.03

RPS6KA2 isoform 2 (UniProt Q15349)
UniProt Q15349, sequence (Q15349 whole entry, looked up): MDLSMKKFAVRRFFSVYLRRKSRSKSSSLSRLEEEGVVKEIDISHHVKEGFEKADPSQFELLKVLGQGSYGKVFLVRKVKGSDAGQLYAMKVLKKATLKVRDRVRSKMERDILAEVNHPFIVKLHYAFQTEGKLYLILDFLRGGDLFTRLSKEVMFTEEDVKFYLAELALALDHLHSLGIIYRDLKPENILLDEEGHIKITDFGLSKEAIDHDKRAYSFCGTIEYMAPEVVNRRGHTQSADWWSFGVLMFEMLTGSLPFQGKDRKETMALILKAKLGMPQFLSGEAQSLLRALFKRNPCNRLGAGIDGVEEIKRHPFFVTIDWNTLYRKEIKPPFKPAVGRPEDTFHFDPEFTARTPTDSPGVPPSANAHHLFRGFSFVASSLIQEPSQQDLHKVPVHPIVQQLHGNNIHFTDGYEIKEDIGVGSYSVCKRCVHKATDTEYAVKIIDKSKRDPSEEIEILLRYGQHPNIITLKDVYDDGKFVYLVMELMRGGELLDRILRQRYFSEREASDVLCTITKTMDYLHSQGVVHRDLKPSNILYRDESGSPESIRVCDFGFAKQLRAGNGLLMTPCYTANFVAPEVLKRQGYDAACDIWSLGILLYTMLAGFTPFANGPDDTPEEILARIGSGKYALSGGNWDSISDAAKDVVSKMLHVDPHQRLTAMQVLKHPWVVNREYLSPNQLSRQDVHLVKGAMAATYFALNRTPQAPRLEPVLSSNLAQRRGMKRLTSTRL
inactive: [1] -0.136 | volasertib -0.179 | [2] 0.034 | epoxomicin 0.041 | [3] 0.133 | [4] -0.126 | [5] 0.025 | rosiglitazone 0.072 | [6] -0.038 | [7] -0.313

SFXN5 (UniProt Q8TD22)
UniProt Q8TD22, sequence (Q8TD22 whole entry, looked up): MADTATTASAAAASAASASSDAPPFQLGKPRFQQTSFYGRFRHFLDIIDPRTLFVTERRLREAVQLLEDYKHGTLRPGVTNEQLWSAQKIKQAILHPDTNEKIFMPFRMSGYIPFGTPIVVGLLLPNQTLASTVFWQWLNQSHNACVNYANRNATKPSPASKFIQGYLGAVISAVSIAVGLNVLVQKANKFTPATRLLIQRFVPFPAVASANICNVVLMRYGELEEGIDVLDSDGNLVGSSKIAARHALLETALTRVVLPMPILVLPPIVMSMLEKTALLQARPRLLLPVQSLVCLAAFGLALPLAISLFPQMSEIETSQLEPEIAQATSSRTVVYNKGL
inactive: [1] 0.048 | volasertib -0.034 | [2] 0.022 | epoxomicin -0.009 | [3] -0.012 | [4] -0.039 | [5] 0.006 | rosiglitazone 0.007 | [6] -0.209 | [7] 0.063

SKP1 (UniProt P63208)
UniProt P63208, sequence (P63208 whole entry, looked up): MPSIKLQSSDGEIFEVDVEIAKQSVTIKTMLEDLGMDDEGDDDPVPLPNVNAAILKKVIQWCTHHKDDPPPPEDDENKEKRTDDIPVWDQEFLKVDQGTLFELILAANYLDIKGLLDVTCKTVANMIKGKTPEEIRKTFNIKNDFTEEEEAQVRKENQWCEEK
inactive: [1] -0.012 | volasertib -0.02 | [2] -0.027 | epoxomicin 0.034 | [3] 0.035 | [4] -0.035 | [5] -0.019 | rosiglitazone -0.02 | [6] -0.126 | [7] 0.244

RPS3A (UniProt P61247)
inactive: [1] 0.133 | volasertib 0.339 | [2] 0.02 | epoxomicin -0.124 | [3] 0.028 | [4] 0.114 | [5] -0.063 | rosiglitazone -0.064 | [6] 0.138 | [7] 0.105

SCD (UniProt O00767)
inactive: [1] 0 | volasertib 0.009 | [2] -0.063 | epoxomicin 0.109 | [3] 0.103 | [4] 0.036 | [5] 0.008 | rosiglitazone -0.023 | [6] 0.025 | [7] 0.095

SLC1A5 (UniProt Q15758)
active: [7] 0.226
inactive: [1] 0.095 | volasertib 0.027 | [2] -0.043 | epoxomicin -0.001 | [3] 0.042 | [4] -0.014 | [5] -0.02 | rosiglitazone -0.009 | [6] -0.114

RNPEP (UniProt Q9H4A4)
active: volasertib -0.303
inactive: [1] 0.015 | [2] 0.078 | epoxomicin 0.042 | [3] -0.074 | [4] -0.09 | [5] 0.034 | rosiglitazone 0.077 | [6] -0.036 | [7] -0.119

RBIS (UniProt Q8N0T1)
UniProt Q8N0T1, sequence (Q8N0T1 whole entry, looked up): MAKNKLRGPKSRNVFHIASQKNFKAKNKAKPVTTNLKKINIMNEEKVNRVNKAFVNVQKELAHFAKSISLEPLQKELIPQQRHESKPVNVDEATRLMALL
inactive: [1] 0.105 | volasertib 0.06 | [2] -0.012 | epoxomicin 0.204 | [3] 0.034 | [4] 0.075 | [5] -0.108 | rosiglitazone -0.008 | [6] 0.026 | [7] -0.034

SH3GLB2 (UniProt Q9NR46)
UniProt Q9NR46, sequence (Q9NR46 whole entry, looked up): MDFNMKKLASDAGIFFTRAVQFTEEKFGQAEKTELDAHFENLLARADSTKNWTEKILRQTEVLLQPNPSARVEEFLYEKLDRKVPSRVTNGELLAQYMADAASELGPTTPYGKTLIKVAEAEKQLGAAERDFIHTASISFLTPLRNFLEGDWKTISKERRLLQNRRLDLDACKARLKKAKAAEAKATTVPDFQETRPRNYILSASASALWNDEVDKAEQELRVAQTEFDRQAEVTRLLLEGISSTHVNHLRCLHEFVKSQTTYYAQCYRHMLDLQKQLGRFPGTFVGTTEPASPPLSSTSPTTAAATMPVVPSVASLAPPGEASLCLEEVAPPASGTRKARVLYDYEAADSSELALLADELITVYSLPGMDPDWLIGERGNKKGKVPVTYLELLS
active: volasertib -0.378
inactive: [1] -0.148 | [2] 0.072 | epoxomicin 0.041 | [3] -0.058 | [4] -0.101 | [5] 0.033 | rosiglitazone 0.041 | [6] 0.016 | [7] -0.254

RARS2 (UniProt Q5T160)
UniProt Q5T160, sequence (Q5T160 whole entry, looked up): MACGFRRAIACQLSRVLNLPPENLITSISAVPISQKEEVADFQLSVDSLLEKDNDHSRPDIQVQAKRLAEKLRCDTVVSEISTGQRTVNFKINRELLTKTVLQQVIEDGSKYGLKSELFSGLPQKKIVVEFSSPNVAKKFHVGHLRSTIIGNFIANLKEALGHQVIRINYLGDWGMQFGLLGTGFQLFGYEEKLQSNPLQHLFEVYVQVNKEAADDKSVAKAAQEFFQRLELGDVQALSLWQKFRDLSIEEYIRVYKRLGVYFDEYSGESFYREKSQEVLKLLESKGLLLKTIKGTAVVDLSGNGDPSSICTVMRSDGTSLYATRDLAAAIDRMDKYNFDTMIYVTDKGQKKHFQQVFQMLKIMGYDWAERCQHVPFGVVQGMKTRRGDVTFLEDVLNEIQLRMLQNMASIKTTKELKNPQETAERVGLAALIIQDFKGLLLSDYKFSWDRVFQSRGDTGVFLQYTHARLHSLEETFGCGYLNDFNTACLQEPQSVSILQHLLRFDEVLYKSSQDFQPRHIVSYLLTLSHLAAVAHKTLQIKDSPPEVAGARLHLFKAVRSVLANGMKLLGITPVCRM
inactive: [1] -0.121 | [2] -0.003 | epoxomicin 0.04 | [3] 0.013 | [4] -0.046 | [5] 0.026 | rosiglitazone 0.019 | [6] -0.065 | [7] -0.143
active: volasertib -0.238

SDCBP (UniProt O00560)
UniProt O00560, sequence (O00560 whole entry, looked up): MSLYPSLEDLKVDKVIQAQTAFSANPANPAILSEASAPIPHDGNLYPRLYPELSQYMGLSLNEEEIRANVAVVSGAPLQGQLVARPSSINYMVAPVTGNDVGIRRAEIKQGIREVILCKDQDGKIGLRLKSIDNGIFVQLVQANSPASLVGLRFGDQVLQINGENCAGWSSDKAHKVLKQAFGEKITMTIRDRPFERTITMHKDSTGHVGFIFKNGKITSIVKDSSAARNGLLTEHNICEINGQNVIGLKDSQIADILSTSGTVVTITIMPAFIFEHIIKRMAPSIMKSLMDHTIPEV
inactive: [1] -0.223 | volasertib -0.249 | [2] 0.01 | epoxomicin -0.043 | [3] 0.059 | [4] -0.01 | [5] -0.061 | rosiglitazone -0.008 | [6] 0.045 | [7] -0.229

RB1 (UniProt P06400)
UniProt P06400, sequence (P06400 whole entry, looked up): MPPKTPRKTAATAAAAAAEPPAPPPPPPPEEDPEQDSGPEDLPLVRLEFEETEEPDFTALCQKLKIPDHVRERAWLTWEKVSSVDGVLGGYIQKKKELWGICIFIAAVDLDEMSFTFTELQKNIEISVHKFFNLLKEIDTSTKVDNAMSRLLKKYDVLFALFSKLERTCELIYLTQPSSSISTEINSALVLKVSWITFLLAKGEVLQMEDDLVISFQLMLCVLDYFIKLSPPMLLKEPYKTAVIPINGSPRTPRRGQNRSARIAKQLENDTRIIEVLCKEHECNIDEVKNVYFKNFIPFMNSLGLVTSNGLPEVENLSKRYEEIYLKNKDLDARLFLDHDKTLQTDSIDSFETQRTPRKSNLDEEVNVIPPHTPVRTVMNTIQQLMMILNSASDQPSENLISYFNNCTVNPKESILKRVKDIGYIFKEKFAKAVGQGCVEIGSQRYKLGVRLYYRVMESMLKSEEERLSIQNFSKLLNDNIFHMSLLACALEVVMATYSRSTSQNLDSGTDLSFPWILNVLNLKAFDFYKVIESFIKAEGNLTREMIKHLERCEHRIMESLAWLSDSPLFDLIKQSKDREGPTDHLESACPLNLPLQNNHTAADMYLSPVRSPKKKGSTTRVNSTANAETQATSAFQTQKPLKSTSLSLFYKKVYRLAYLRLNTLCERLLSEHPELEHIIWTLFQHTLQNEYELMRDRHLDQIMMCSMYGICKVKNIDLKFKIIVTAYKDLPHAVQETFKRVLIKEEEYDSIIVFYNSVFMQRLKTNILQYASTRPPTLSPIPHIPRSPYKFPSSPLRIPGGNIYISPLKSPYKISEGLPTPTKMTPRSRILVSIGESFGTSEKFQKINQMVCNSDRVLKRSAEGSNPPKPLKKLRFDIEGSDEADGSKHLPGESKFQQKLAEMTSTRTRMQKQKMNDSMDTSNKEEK
inactive: [1] 0.018 | volasertib 0.034 | [2] 0.016 | epoxomicin 0.041 | [3] -0.016 | [4] -0.05 | [5] 0.008 | rosiglitazone 0.009 | [6] -0.064
active: [7] -0.265

SEH1L isoform 1 (UniProt Q96EE3)
UniProt Q96EE3, sequence (Q96EE3 whole entry, looked up): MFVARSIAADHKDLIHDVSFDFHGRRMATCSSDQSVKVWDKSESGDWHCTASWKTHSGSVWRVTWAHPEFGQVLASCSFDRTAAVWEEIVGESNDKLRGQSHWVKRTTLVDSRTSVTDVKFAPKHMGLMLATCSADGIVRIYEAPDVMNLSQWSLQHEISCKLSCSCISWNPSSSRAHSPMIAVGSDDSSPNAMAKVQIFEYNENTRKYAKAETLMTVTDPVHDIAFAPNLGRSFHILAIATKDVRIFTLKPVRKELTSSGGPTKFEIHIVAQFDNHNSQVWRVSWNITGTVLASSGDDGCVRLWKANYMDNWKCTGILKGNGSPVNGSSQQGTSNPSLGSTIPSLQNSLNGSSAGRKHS
inactive: [1] -0.044 | [2] -0.019 | epoxomicin -0.057 | [3] -0.009 | [4] -0.041 | [5] -0.013 | rosiglitazone -0.01 | [6] -0.054 | [7] 0.027
active: volasertib 0.466

RRP12 (UniProt Q5JTH9)
inactive: [1] 0.246 | volasertib 0 | [2] 0.029 | epoxomicin 0.054 | [3] -0.036 | [4] -0.057 | [5] -0.046 | rosiglitazone 0.026 | [6] 0.066 | [7] 0.161

Reference: the supplement of paper PMC10849652
